Measurements published in PubChem BioAssay (NCI).
Compounds without any hit were thinned out: in the full panel of roughly 79,000, 15% have a hit. Unmarked numbers belong to inactive results. Activity calls are given as the source filed them. Rule as the data show it: active = growth inhibition above about 70%; inactive = the rest.

Columns and labels:
[1] = NCI Yeast Anticancer Drug Screen. Data for the rad52 strain (AID 147);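 also: 0% = growth of vehicle-treated control cultures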; details: S. cerevisiae rad52 mutant growth inhibition, stronger effect = higher value
Procedure, shortened: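 Compounds are applied to a genetically defined yeast strain lacking normal DNA damage repair, and inhibition of growth is expressed relative to cultures given vehicle only.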

[2] = NCI Yeast Anticancer Drug Screen. Data for the wt1 strain (AID 149);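 also: 0% = growth of vehicle-treated wt1 cultures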; details: S. cerevisiae wt1 strain (SPY 50644) growth inhibition, stronger effect = higher value
Procedure, shortened: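 Using yeast strain wt1, compound-induced growth inhibition was determined against vehicle-treated cultures.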

[3] = NCI Yeast Anticancer Drug Screen. Data for the rad50EPP+ strain (AID 151);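 also: 0% = growth of vehicle-treated control cultures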; details: S. cerevisiae rad50 mutant strain, stronger effect = higher value
Procedure, shortened: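 Compounds were applied to the rad50EPP+ yeast strain, which bears a defined DNA repair alteration, and growth inhibition was determined relative to vehicle-treated cultures.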

[4] = NCI Yeast Anticancer Drug Screen. Data for the mgt1 strain (AID 153); details: S. cerevisiae mgt1 mutant growth inhibition, stronger effect = higher value
Procedure, shortened: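 Strain: mgt1 yeast, one of a set carrying defined DNA damage repair or cell cycle control alterations. Compound-treated growth compared with vehicle.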

[5] = NCI Yeast Anticancer Drug Screen. Data for the rad50 strain (AID 155);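 also: 0% = growth of vehicle-only cultures of the same strain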; details: S. cerevisiae rad50 strain growth inhibition, stronger effect = higher value
Procedure, shortened: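 Relative growth inhibition (compound vs vehicle) was measured in yeast with a defined repair-gene alteration.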

[6] = NCI Yeast Anticancer Drug Screen. Data for the mec2-1 strain (AID 157); details: S. cerevisiae mec2-1 strain, stronger effect = higher value
Procedure, shortened: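 Strain: mec2-1 (DNA repair/cell cycle alteration). Compound exposure, then growth measured; inhibition expressed relative to vehicle.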

[7] = NCI Yeast Anticancer Drug Screen. Data for the rad14 strain (AID 159);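 also: 0% = growth of vehicle-treated control cultures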; details: S. cerevisiae rad14 strain growth inhibition, stronger effect = higher value
Procedure, shortened: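 Screen for anticancer potential: a yeast strain altered in DNA damage repair is grown with compound, and reduced growth is quantified against vehicle controls.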

[8] = NCI Yeast Anticancer Drug Screen. Data for the sgs1 mgt1 strain (AID 161);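 also: 0% = growth of cultures given vehicle only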; details: S. cerevisiae sgs1 mgt1 strain, stronger effect = higher value
Procedure, shortened: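 Mutant yeast exposed to compound; growth scored against vehicle-only wells.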

[9] = NCI Yeast Anticancer Drug Screen. Data for the cln2 rad14 strain (AID 165);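 also: 0% = growth equal to vehicle treated cultures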; details: S. cerevisiae cln2 rad14 strain, stronger effect = higher value
Procedure, shortened: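 Compounds are applied to the cln2 rad14 yeast strain, and growth is then compared with that of vehicle-treated cultures to give inhibition.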

[10] = NCI Yeast Anticancer Drug Screen. Data for the bub3 strain (AID 167); details: S. cerevisiae bub3 mutant strain, stronger effect = higher value
Procedure, shortened: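 Screening used yeast with an engineered genetic alteration affecting cell cycle control. Compound-exposed cultures were compared with vehicle cultures, and reduced growth was taken as inhibition.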

[11] = NCI Yeast Anticancer Drug Screen. Data for the wt2 strain (AID 169);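 also: 0% = growth of vehicle-treated yeast cultures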; details: S. cerevisiae wt2 strain growth inhibition, stronger effect = higher value
Procedure, shortened: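 This strain belongs to a panel of yeast strains with defined genetic alterations in DNA damage repair or cell cycle control. Compounds are applied, and growth inhibition is measured against vehicle-treated cultures.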

[12] = NCI Yeast Anticancer Drug Screen. Data for the mlh1 strain (AID 171);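 also: 0% = growth of vehicle-treated control cultures of the same strain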; details: S. cerevisiae mlh1 strain growth inhibition, stronger effect = higher value
Procedure, shortened: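 Growth of the mutant yeast strain after compound exposure, expressed as inhibition relative to vehicle-only controls.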

[13] = NCI Yeast Anticancer Drug Screen. Data for the sgs1 strain (AID 173);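 also: 0% = growth of vehicle-only control cultures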; details: S. cerevisiae sgs1 mutant, stronger effect = higher value
Procedure, shortened: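 Growth of a yeast strain bearing a defined genetic alteration is measured after compound treatment. Inhibition is expressed relative to vehicle-only controls.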

[14] = NCI Yeast Anticancer Drug Screen. Data for the mlh1 rad18 strain (AID 175); details: S. cerevisiae mlh1 rad18 strain growth inhibition, stronger effect = higher value
Procedure, shortened: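 Read-out is yeast growth inhibition, calculated against vehicle-only controls. The compound was applied to a strain engineered with DNA damage repair alterations.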

[15] = NCI Yeast Anticancer Drug Screen. Data for the rad18 strain (AID 177); details: S. cerevisiae rad18 mutant growth inhibition, stronger effect = higher value
Procedure, shortened: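 Growth of the mutant yeast strain after compound exposure, normalised to vehicle-only cultures.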

[16] = at 5.0 µM (retest, dose inferred, filed as 0.5)
[17] = at 50.0 µM (retest, dose inferred, filed as 5.0)

Q: What does the source list for `c1ccc(CCN2CCc3ccccc3C2)cc1`?
A: growth inhibition ([1]; at 1.2 µM): -1%; growth inhibition ([1]; at 3.7 µM): 0%; growth inhibition ([1]; at 11.0 µM): 10%; growth inhibition ([1]; at 33.0 µM): 12%; growth inhibition ([1]; at 100.0 µM): 19%; growth inhibition ([2]; at 1.2 µM): -1%; growth inhibition ([2]; at 3.7 µM): 4%; growth inhibition ([2]; at 11.0 µM): 4%; growth inhibition ([2]; at 33.0 µM): 6%; growth inhibition ([2]; at 100.0 µM): 4%; growth inhibition ([3]; at 1.2 µM): -3%; growth inhibition ([3]; at 3.7 µM): -3%; growth inhibition ([3]; at 11.0 µM): -1%; growth inhibition ([3]; at 33.0 µM): -4%; growth inhibition ([3]; at 100.0 µM): 0%; growth inhibition ([4]; at 1.2 µM): -2%; growth inhibition ([4]; at 3.7 µM): -3%; growth inhibition ([4]; at 11.0 µM): 4%; growth inhibition ([4]; at 33.0 µM): 6%; growth inhibition ([4]; at 100.0 µM): 16%; growth inhibition ([5]; at 1.2 µM): 1%; growth inhibition ([5]; at 3.7 µM): 2%; growth inhibition [5, 16]: -9%; growth inhibition ([5]; at 11.0 µM): 3%; growth inhibition ([5]; at 33.0 µM): 8%; growth inhibition [5, 17]: 49%; growth inhibition ([5]; at 50.0 µM): 43.9%; growth inhibition ([5]; at 100.0 µM): 10%; growth inhibition ([6]; at 1.2 µM): -3%; growth inhibition ([6]; at 3.7 µM): 1%; growth inhibition [6, 16]: -10%; growth inhibition ([6]; at 11.0 µM): 6%; growth inhibition ([6]; at 33.0 µM): 8%; growth inhibition [6, 17]: 1%; growth inhibition ([6]; at 50.0 µM): 12.8%; growth inhibition ([6]; at 100.0 µM): 8%; growth inhibition ([7]; at 1.2 µM): 2%; growth inhibition ([7]; at 3.7 µM): 10%; growth inhibition ([7]; at 11.0 µM): 24%; growth inhibition ([7]; at 33.0 µM): 33%; growth inhibition ([7]; at 100.0 µM): 29%; growth inhibition [8, 16]: -5%; growth inhibition [8, 17]: 49%; growth inhibition ([8]; at 50.0 µM): 49.8%; growth inhibition [9, 16]: -6%; growth inhibition [9, 17]: 21%; growth inhibition ([9]; at 50.0 µM): 33.7%; growth inhibition ([10]; at 1.2 µM): -1%; growth inhibition ([10]; at 3.7 µM): -1%; growth inhibition [10, 16]: 24%; growth inhibition ([10]; at 11.0 µM): 7%; growth inhibition ([10]; at 33.0 µM): 21%; growth inhibition [10, 17]: 74% (active); growth inhibition ([10]; at 50.0 µM): 56.8%; growth inhibition ([10]; at 100.0 µM): 40%; growth inhibition ([11]; at 1.2 µM): -1%; growth inhibition ([11]; at 3.7 µM): 1%; growth inhibition ([11]; at 11.0 µM): 4%; growth inhibition ([11]; at 33.0 µM): 8%; growth inhibition ([11]; at 100.0 µM): 8%; growth inhibition ([12]; at 1.2 µM): -2%; growth inhibition ([12]; at 3.7 µM): 1%; growth inhibition ([12]; at 11.0 µM): 4%; growth inhibition ([12]; at 33.0 µM): 11%; growth inhibition ([12]; at 100.0 µM): 11%; growth inhibition ([13]; at 1.2 µM): -1%; growth inhibition ([13]; at 3.7 µM): 0%; growth inhibition ([13]; at 11.0 µM): 6%; growth inhibition ([13]; at 33.0 µM): 18%; growth inhibition ([13]; at 100.0 µM): 17%; growth inhibition [14, 16]: 11%; growth inhibition [14, 17]: 71% (active); growth inhibition ([14]; at 50.0 µM): 21.9%; growth inhibition ([15]; at 1.2 µM): 0%; growth inhibition ([15]; at 3.7 µM): 1%; growth inhibition ([15]; at 11.0 µM): 8%; growth inhibition ([15]; at 33.0 µM): 13%; growth inhibition ([15]; at 100.0 µM): 10%
